Test results taken from PubChem BioAssay (Tox21).
Values without a mark were called inactive. Inconclusive results are not listed. A call without a number means that no potency is given here. Active and inactive are the calls of the source. Unless noted, calls come from the whole dose curve.

Tests used:
[1] = Nuclear factor erythroid 2-related factor 2/antioxidant responsive element (Nrf2/ARE) small molecule agonists: qHTS cell viability counter screen in human keratinocytes (AID 1919968; active = well fitted curve in the direction sought with a large enough effect in the repeat runs; an effect the other way counts as inactive or inconclusive; note: nearly all actives have a fitted effect of over 55% in size)
Summary of the method: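 After a 5 h attachment period, ARE-reporter keratinocytes were dosed with compounds in DMSO and then cultured 23 h at 37 C. Cell viability came from CellTiter-Fluor signal read after a further 1 h.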

[2] = Nuclear factor erythroid 2-related factor 2/antioxidant responsive element (Nrf2/ARE) small molecule agonists: luciferase reporter gene qHTS assay in human keratinocytes (AID 1919969); note: nearly all actives have a fitted effect of over 35% in size
[3] = biological target: Gonadotropin-releasing hormone receptor (Homo sapiens) (UniProt P30968); test: Human gonadotropin-releasing hormone receptor (GnRHR) small molecule agonists, calcium flux assay in GnRHR-HEK293 cells (AID 1920063); note: nearly all actives have a fitted effect of over 35% in size
Summary of the method: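 We seeded human GnRHR-expressing HEK293 cells for 18 hours, loaded them with calcium dye for an hour at 37 C, added test compounds, and recorded fluorescence intensity kinetically for three minutes.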

[4] = biological target: KiSS-1 receptor (Homo sapiens) (UniProt Q969F8); test: Human kisspeptin (KISS1R) small molecule agonists, calcium flux assay in KISS1R-HEK293 cells (AID 1920064; active = well fitted curve in the direction sought with a large enough effect in the repeat runs; an effect the other way counts as inactive or inconclusive)
Summary of the method: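 Kinetic calcium assay, 1 s sampling over 3 min at Ex/Em 480/540, in HEK293 cells engineered with human KISS1R; compounds delivered in DMSO after 1 h dye loading.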

[5] = G protein-coupled receptor (GPCR) small molecule agonists, calcium flux assay: HEK293 wild type cell line counter screen (AID 1920065)
Summary of the method: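 Calcium-sensitive dye, loaded 1 h at 37 C into cells cultured 18 h, reports compound-evoked calcium release as fluorescence (Ex/Em 480/540), measured over 3 min. Agonist mode; 15-point titrations, triplicate.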

[6] = p53 small molecule agonists, cell-based qHTS assay with human liver microsomes (AID 1963577);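 note: p53 response element beta-lactamase reporter cells with liver microsomes plus NADPH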
Summary of the method: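 16 h, 37 C exposure of p53RE-bla cells to compounds with human liver microsomes and NADPH (0.5 mg/mL final each); detection via LiveBLAzer mixture, 2 h dark at room temperature.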

[7] = p53 small molecule agonists, cell-based qHTS assay with rat liver microsomes (AID 1963578)
Summary of the method: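 With rat liver microsomes and NADPH present (0.5 mg/mL final each), p53RE-bla cells are treated with compound for 16 h at 37 C. LiveBLAzer detection mixture is then applied for 2 h at room temperature in the dark.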

[8] = p53 small molecule agonists, cell-based qHTS assay with human liver microsomes: qHTS cell viability counter screen (AID 1963579); note: nearly all actives have a fitted effect of over 45% in size
Summary of the method: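 In this multiplexed counter screen, the reporter plates were subsequently treated with CellTiter-Glo so that cell viability, reflected by luminescence, could be recorded for p53RE-bla cells dosed 16 h with compounds under microsomal activation (HLM and NADPH).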

[9] = p53 small molecule agonists, cell-based qHTS assay with rat liver microsomes: qHTS cell viability counter screen (AID 1963580); note: nearly all actives have a fitted effect of over 45% in size
Summary of the method: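 Viability is assessed in parallel with the p53 reporter read: HCT-116 p53RE-bla cells receive compounds plus rat microsomes and NADPH (0.5 mg/mL final apiece), incubate 16 h at 37 C, and then CellTiter-Glo luminescence is recorded.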

[10] = p53 small molecule agonists, cell-based qHTS assay: qHTS cell viability counter screen (AID 1963581); note: nearly all actives have a fitted effect of over 45% in size
Summary of the method: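 Following 5 h attachment, HCT-116 p53RE-bla cells took up compound for 16 h at 37 C; the reporter was read with B/G FRET substrate (2 h RT), and viability then via CellTiter-Glo ATP luminescence.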

[11] = p53 small molecule agonists, cell-based qHTS assay (AID 1963582; active = well fitted activation curve with a large enough effect in the signal ratio in the repeat runs, not every such curve was filed as active; the % refers to the signal ratio)
Summary of the method: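 In this cell-based concentration-response screen, a p53 response element drives beta-lactamase; cells received DMSO-borne compounds after 5 h culture and were incubated a further 16 h before FRET substrate development.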

[12] = biological target: 5-hydroxytryptamine receptor 2A (Homo sapiens) (UniProt P28223); test: 5-hydroxytryptamine receptor 2A (HTR2A) small molecule antagonists, cell-based qHTS assay (AID 1963586); note: nearly all actives have a fitted effect of over 45% in size; note: potency is the fitted concentration of half-maximal effect
Summary of the method: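 Antagonist-mode intracellular calcium assay: DOI (4 nM) added after 5 min compound pre-incubation at room temperature to dye-loaded HTR2A-CHO cells. Fluorescence followed for 3 min, sampled every second.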

[13] = biological target: 5-hydroxytryptamine receptor 2A (Homo sapiens) (UniProt P28223); test: 5-hydroxytryptamine receptor 2A (HTR2A) small molecule agonists, cell-based qHTS assay (AID 1963587); note: nearly all actives have a fitted effect of over 30% in size; note: potency is the fitted concentration of half-maximal effect
Summary of the method: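 CHO cells stably expressing human HTR2A, plated 18 h, loaded with calcium dye 1 h at 37 C. Agonist mode: compounds added and intracellular calcium fluorescence recorded kinetically for 2 min at 1 sec intervals.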

[14] = biological target: Muscarinic acetylcholine receptor M1 (Homo sapiens) (UniProt P11229); test: Cholinergic receptor muscarinic 1 (CHRM1) small molecule agonists, cell-based qHTS assay (AID 1963589); note: nearly all actives have a fitted effect of over 35% in size
Summary of the method: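 Measures agonist-induced intracellular calcium rise. Stable human CHRM1 CHO line, 1 h dye load at 37 C, compounds from DMSO, kinetic fluorescence read.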

[15] = cAMP Responsive Elements (CRE) small molecule agonists, cell-based qHTS assay (AID 1963590)
Summary of the method: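 A CRE-responsive beta-lactamase reporter in HEK 293T cells was used. Treatment ran 3 h at 37 C; detection used LiveBLAzer B/G FRET substrate for 2 h at room temperature.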

[16] = cAMP Responsive Elements (CRE) small molecule antagonists, cell-based qHTS assay (AID 1963591; active = well fitted inhibition curve with a large enough effect in the signal ratio in the repeat runs, not every such curve was filed as active; the % refers to the signal ratio)
Summary of the method: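 HEK293T cells carrying a CRE-driven beta-lactamase reporter receive compound and NKH477 (0.25 uM final) for 3 h. Fluorescence from LiveBLAzer B/G FRET substrate is read after 2 h at room temperature.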

[17] = biological target: Beta-2 adrenergic receptor (Homo sapiens) (UniProt P07550); test: Adrenergic beta2 receptor (ADRB2) small molecule antagonists, cell-based qHTS assay (AID 1963592); note: series mostly up to about 92 µM; nearly all actives have a fitted effect of over 50% in size
Summary of the method: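 Cells (CHO, stable ADRB2 overexpression) incubated 18-20hr at 37C; compounds added from DMSO; agonist mix (1nM isoproterenol, 100uM IBMX, 25uM Ro-20-1724) added; 0.5hr RT; d2-cAMP and anti-cAMP-cryptate added; 1hr RT; 665/615 nm read.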

[18] = biological target: D(2) dopamine receptor (Homo sapiens) (UniProt P14416); test: Dopamine D2 receptor (DRD2) small molecule agonists, cell-based qHTS assay (AID 1963594); note: nearly all actives have a fitted effect of over 35% in size
Summary of the method: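 HEK293 cells stably expressing human DRD2, pre-treated with PDE inhibitor Ro20-1724 (0.1 mM final) and compound 10 min at room temperature, then stimulated with NKH477 (200nM […]) for 30 min. cAMP read by HTRF (665/620 nm).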

[19] = biological target: D(2) dopamine receptor (Homo sapiens) (UniProt P14416); test: Dopamine D2 receptor (DRD2) small molecule antagonists, cell-based qHTS assay (AID 1963595; active = well fitted inhibition curve with a large enough effect in the signal ratio in the repeat runs, with a control signal flat; the % refers to the signal ratio; note: potency is the fitted concentration of half-maximal effect)
Summary of the method: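 Antagonism was scored as restored cAMP in HEK293-DRD2 cells. These cells were stimulated with 200 nM NKH477 and 12 nM quinpirole for 30 min at room temperature, in the presence of 0.1 mM Ro20-1724.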

[20] = biological target: Muscarinic acetylcholine receptor M1 (Homo sapiens) (UniProt P11229); test: Cholinergic receptor muscarinic 1 (CHRM1) small molecule antagonists, cell-based qHTS assay (AID 1963588); note: nearly all actives have a fitted effect of over 40% in size; note: potency is the fitted concentration of half-maximal effect
Summary of the method: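 CHRM1-CHO calcium-flux assay, antagonist mode. Cells were seeded 18 h, dye-loaded 1 h at 37 C and given compound for 5 min at RT, then acetylcholine was added at 50nM. FDSS fluorescence was read 3 min; 15 concentrations, three runs.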

Chain of Gonadotropin-releasing hormone receptor (Homo sapiens) (P30968 whole entry, looked up): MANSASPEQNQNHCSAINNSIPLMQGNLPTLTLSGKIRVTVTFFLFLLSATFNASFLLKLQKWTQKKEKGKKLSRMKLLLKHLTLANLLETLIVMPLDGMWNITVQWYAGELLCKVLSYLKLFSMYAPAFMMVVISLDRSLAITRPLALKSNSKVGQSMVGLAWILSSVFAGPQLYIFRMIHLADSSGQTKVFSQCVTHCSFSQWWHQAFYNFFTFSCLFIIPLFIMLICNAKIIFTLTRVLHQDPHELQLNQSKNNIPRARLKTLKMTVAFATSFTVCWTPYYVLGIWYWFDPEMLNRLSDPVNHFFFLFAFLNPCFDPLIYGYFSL
Chain of Muscarinic acetylcholine receptor M1 (Homo sapiens) (P11229 whole entry, looked up): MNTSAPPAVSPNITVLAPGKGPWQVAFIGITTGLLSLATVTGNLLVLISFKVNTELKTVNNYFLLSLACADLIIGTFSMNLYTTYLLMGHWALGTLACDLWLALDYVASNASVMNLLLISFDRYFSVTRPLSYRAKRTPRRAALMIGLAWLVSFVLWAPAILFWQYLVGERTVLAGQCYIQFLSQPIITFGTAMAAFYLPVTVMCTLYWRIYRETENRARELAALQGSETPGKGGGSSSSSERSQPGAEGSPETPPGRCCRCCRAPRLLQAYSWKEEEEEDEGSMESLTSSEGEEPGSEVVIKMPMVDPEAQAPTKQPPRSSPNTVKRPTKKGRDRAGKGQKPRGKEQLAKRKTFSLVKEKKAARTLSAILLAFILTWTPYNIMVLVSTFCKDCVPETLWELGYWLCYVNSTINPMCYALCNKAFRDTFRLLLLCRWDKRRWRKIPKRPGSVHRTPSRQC
Chain of 5-hydroxytryptamine receptor 2A (Homo sapiens) (P28223 whole entry, looked up): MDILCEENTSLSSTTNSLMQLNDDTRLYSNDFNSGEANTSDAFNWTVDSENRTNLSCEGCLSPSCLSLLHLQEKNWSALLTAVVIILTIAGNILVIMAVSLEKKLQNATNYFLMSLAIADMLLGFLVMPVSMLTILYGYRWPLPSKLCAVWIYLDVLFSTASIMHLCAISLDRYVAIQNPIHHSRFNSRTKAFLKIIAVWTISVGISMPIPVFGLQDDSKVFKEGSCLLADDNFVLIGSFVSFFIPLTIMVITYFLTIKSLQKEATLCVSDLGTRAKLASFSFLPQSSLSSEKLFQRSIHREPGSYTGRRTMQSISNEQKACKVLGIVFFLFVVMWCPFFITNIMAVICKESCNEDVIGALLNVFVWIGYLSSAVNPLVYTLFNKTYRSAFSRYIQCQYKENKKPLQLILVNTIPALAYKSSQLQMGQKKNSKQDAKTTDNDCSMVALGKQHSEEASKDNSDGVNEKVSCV
Chain of Beta-2 adrenergic receptor (Homo sapiens) (P07550 whole entry, looked up): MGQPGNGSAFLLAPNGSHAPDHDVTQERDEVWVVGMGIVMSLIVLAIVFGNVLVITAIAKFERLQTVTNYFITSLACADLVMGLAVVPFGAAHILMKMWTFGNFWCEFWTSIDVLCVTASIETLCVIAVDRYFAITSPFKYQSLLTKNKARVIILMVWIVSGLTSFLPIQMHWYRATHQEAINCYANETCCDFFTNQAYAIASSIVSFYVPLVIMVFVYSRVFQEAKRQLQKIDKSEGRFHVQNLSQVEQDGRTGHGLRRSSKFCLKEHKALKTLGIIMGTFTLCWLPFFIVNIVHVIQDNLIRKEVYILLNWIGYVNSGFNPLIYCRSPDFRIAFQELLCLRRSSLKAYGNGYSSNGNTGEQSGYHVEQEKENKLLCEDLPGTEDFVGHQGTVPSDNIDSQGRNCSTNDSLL
Chain of KiSS-1 receptor (Homo sapiens) (Q969F8 whole entry, looked up): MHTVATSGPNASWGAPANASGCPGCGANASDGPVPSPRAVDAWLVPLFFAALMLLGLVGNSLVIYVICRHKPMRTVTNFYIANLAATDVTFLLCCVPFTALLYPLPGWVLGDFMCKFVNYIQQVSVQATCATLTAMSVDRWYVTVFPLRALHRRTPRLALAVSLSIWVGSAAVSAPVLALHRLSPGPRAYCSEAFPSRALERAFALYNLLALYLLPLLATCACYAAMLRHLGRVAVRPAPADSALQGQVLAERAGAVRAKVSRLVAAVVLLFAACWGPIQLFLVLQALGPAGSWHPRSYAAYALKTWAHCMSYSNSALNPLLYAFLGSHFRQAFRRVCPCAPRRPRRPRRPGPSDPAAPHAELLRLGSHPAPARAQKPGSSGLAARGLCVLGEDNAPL
Chain of D(2) dopamine receptor (Homo sapiens) (P14416 whole entry, looked up): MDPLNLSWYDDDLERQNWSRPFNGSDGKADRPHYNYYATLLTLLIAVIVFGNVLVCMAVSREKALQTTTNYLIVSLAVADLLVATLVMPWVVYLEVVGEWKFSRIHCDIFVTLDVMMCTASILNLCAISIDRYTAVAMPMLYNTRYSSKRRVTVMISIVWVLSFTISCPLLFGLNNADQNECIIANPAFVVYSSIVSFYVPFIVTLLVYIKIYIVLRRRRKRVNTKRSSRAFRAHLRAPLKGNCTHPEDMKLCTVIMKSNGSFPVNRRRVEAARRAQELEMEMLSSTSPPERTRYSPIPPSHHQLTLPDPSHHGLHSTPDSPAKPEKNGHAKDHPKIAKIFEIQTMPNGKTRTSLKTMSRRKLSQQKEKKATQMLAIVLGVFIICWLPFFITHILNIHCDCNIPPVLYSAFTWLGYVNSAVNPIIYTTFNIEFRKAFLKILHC

Row | Structure (SMILES) | Potency [1] | Potency [2] | Potency [3] | Potency [4] | Potency [5] | Potency [6] | Potency [7] | Potency [8] | Potency [9] | Potency [10] | Potency [11] | Potency [12] | Potency [13] | Potency [14] | Potency [15] | Potency [16] | Potency [17] | Potency [18] | Potency [19] | Potency [20]
1 | OC(Cn1cncn1)(c1ccc(F)cc1)c1ccccc1F (stereo unspecified) | inactive | inactive | inactive | inactive | inactive | inactive | inactive | inactive | inactive | inactive | inactive | inactive | inactive | inactive | inactive | inactive | inactive | inactive | – | –
2 | CCOc1cccc(C2(N3CCN(c4ccccc4)CC3)CCC(C)CC2)c1 (stereo unspecified) | inactive | inactive | inactive | inactive | inactive | inactive | inactive | inactive | inactive | inactive | inactive | inactive | inactive | inactive | inactive | inactive | inactive | inactive | inactive | –
3 | CN1[C@@H]2CC[C@H]1CC(OC(=O)c1cc(Cl)cc(Cl)c1)C2 (stereo partly specified) | inactive | inactive | inactive | inactive | inactive | inactive | inactive | inactive | inactive | inactive | inactive | inactive | inactive | inactive | inactive | inactive | – | inactive | inactive | –
4 | CC(C)NCC(O)c1ccc(N)c(C#N)c1 (stereo unspecified) | inactive | inactive | inactive | inactive | inactive | inactive | inactive | inactive | inactive | inactive | inactive | 18.3 µM (active) | 7.56 µM (active) | inactive | – | inactive | – | inactive | 0.0047 µM (active) | inactive
5 | C[N+](C)(C)CCOC(=O)C(O)(c1ccccc1)c1ccccc1 | inactive | inactive | inactive | inactive | inactive | inactive | inactive | inactive | inactive | inactive | inactive | inactive | inactive | inactive | inactive | inactive | – | inactive | inactive | –
6 | CCC(=O)C(CCN(C)C)(c1ccccc1)c1ccccc1 | inactive | inactive | inactive | inactive | inactive | inactive | inactive | inactive | inactive | inactive | inactive | 16.3 µM (active) | inactive | inactive | – | – | inactive | – | inactive | 11.6 µM (active)
7 | CC(=O)OC1(c2ccccc2)CCN(CCc2ccccc2)CC1 | inactive | inactive | inactive | inactive | inactive | inactive | inactive | inactive | inactive | inactive | inactive | 9.65 µM (active) | inactive | inactive | – | inactive | inactive | – | inactive | inactive
